CBX7 inh – CBX7 inhibition, primary AlphaScreen; O95931; AID 1224903; 66,000 tested, 1.1% active; normalised signal (fraction of DMSO) (test concentration not listed); AlphaScreen His6-CBX7 / biotin-H3K27me3 peptide binding; hits give low values; in the data active = normalised signal below about 0.5
Target sequence (O95931 whole entry, looked up): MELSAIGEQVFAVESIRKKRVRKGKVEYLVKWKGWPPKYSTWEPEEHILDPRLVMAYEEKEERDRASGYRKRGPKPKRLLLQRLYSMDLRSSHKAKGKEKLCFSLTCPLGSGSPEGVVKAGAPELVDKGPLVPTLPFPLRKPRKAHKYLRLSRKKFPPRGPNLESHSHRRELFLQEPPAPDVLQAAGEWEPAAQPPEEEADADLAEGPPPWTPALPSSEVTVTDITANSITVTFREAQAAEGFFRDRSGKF
A number is an active result; - = inactive; ! = not active in a repeat. The sample as a whole holds a higher share of hits than the screen did.

SMILES | CBX7 inh
Cc1cccc(NC(=O)CSc2ncc(-c3ccccc3)[nH]2)c1 | -
Cc1ccc(-c2nnc(Nc3cccc(O)c3)c3ccccc23)cc1 | 0.42
COc1ccccc1C(=O)Nc1c(C(=O)c2ccc(C)cc2)oc2ccccc12 | -
O=C(Nc1ccccc1-c1nc2ccccc2s1)c1ccccc1 | -
COc1ccccc1N1CCN(Cc2cc(Br)c(O)c3ncccc23)CC1 | 0.0133
COc1ccc(Br)cc1CNC(=O)Cc1cn(C)c2ccccc12 | -
CCn1c(=O)c(=O)n(CC)c2cc(S(=O)(=O)NCc3ccc(OC)cc3)ccc21 | -
O=C1CCc2cc(S(=O)(=O)NC3CCN(Cc4ccccc4)CC3)ccc2N1 | -
Cc1ccc(SCc2cc(=O)[nH]c(Nc3nc(C)c4cc(C)ccc4n3)n2)cc1 | -
COc1ccc(Cc2noc(/C=C/c3ccccc3Cl)n2)cc1OC | -
CCN1C(=O)c2ccccc2Sc2ccc(C(=O)NCc3ccc(F)cc3)cc21 | -
CCc1ccc(-n2c(C)nc3cc(C(=O)NC4CCCCCC4)ccc32)cc1 | -
O=C1CN(C(=O)COc2ccccc2)C(c2ccccc2)c2cc(Br)ccc2N1 (stereo not given) | 0.48
Cc1ccc2nc(-c3c[nH]c4ccccc34)c(Nc3ccc(F)cc3)n2c1 | -
c1ccc(-c2nc3ccccn3c2Nc2ccc3c(c2)OCCO3)cc1 | -
Cc1ccc(-c2cn(-c3ccc(F)c(F)c3)c(=O)[nH]2)cc1 | -
O=S(=O)(c1cccc(Cl)c1)N(CCCN1CCOCC1)Cc1cccs1 | -
CCOC(=O)c1cnc2c(OC)cccc2c1N1CCN(c2ccccc2F)CC1 | 0.425
Oc1cccc(Nc2nc(-c3ccncc3)cs2)c1 | -
CCOc1ccc(OCC)c(NC(=O)CCNS(=O)(=O)c2ccc3c(c2)CCC(=O)N3)c1 | -
COc1ccc(OCc2nc(C#N)c(N3CCOCC3)o2)cc1 | -
Cc1ccn2c(Nc3ccc(C(C)C)cc3)c(-c3ccsc3)nc2c1 | -
COc1ccc(-c2cc(-c3ccc(C)cc3)nc(N3CCN(C)CC3)n2)cc1 | -
CC(O)c1cn(-c2nonc2N)nn1 (stereo not given) | -
COc1cccc(-c2nc(-c3ccccc3)c(-c3cccs3)[nH]2)c1 | -
SMILES | CBX7 inh
COc1ccc(N2CC(C(=O)OCC(=O)c3ccc(-c4ccccc4)cc3)CC2=O)cc1 (stereo not given) | -
CCC1CCCCN1CCCNC(=O)c1cc(Nc2ccc(OC)cc2)nc2ccccc12 (stereo not given) | -
Cc1cc(OCC(=O)NCCc2nc3ccccc3[nH]2)ccc1Br | -
Cc1ccc(CNC(=O)Cn2nc(-c3ccc(C)cc3)ccc2=O)cc1 | -
Cc1ccc(-c2csc(Nc3ccc(Cl)cc3)n2)cc1C | 0.31!
COc1ccc(CCNC(=O)C2CCCN(S(=O)(=O)c3cccs3)C2)cc1OC (stereo not given) | -
Cc1ccc(-n2nc3c(c2NC(=O)c2ccc(OC(C)C)cc2)CS(=O)(=O)C3)cc1 | -
Cc1nc2cc(NC(=O)c3ccc(S(=O)(=O)N(C)Cc4ccccc4)cc3)ccc2s1 | -
CC(C)Cn1cc(C(=O)N(C)Cc2ccccc2)c2c3ccccc3n(C)c2c1=O | -
Cc1ccc(C)c(CN2C(=O)c3ccccc3S(=O)(=O)c3ccc(C(=O)NC4CCCC4)cc32)c1 | -
COc1ccc(CCNC(=O)c2cc(=O)n(Cc3ccc(Cl)cc3)c3ccccc23)cc1OC | -
CC1(C)CC(=O)c2cc(-c3ccccc3)n(-c3ccc(C(=O)O)cc3)c2C1 | -
CCCNC(=O)C1CCCN(c2nc3ccccc3[nH]2)C1 (stereo not given) | -
Cc1cc(C)cc(OCC(=O)Nc2c(C(=O)c3ccc(Cl)cc3)oc3ccccc23)c1 | -
CCOc1ccccc1Nc1nc(-c2ccccn2)cs1 | -
CCN1CCN(c2oc(-c3ccccc3)nc2C#N)CC1 | -
COc1cccc(-c2nc(-c3ccccc3)c(-c3cc([N+](=O)[O-])ccc3C)[nH]2)c1 | 0.47
Cc1ccc(-c2nn3cc(-c4ccc(Cl)cc4)c4c3n2CCCC4)cc1 | -
Cc1ccc(Nc2nc(-c3ccc(S(=O)(=O)N4CCCC4)cc3)cs2)cc1 | -
COc1ccc(NC2c3ccccc3C(=O)N2Cc2ccccc2Cl)cc1 (stereo not given) | -
COCc1cc(=O)[nH]c(Nc2nc(C)c3ccccc3n2)n1 | -
Brc1ccc(Nc2nc(-c3ccc(I)cc3)cs2)cc1 | -
CCCCCCCNC(=O)c1ccc(C#CC2(O)CCCCC2)cc1 | -
CCC1CCCCN1S(=O)(=O)c1ccc(C(=O)Nc2nnc(C)o2)cc1 (stereo not given) | 0.0944
Oc1cccc(Nc2nc(-c3ccccn3)cs2)c1 | 0.186
SMILES | CBX7 inh
Cc1ccn2c(Nc3ccc(C(C)C)cc3)c(-c3ccccn3)nc2c1 | 0.0075
Cc1ccccc1Oc1cc([N+](=O)[O-])cc2c1C(=O)Nc1cc(Cl)ccc1O2 | 0.084
COc1ccccc1NC(=O)Cn1cnc2sc(C(=O)Nc3ccc4c(c3)OCO4)c(C)c2c1=O | -
CCCCN(C)CCNC(=O)c1cc(Nc2ccc(OC)cc2)nc2ccccc12 | -
COc1nnc(-c2ccc(N3CCOCC3)c(NC(=O)COc3ccc([N+](=O)[O-])cc3)c2)c2ccccc12 | -
COC(=O)c1c[nH]n2c(NC3CCCCCC3)c(-c3ccc(OC)cc3)nc12 | 0.34
COc1ccc(-n2c(Cc3cc(=O)[nH]c(=O)[nH]3)nnc2SCC(=O)N2CCCCCC2)cc1 | -
CCCCOc1ccc(C2(C)CC(=O)N(C)C2=O)cc1 (stereo not given) | -
COc1ccc(-c2cc(C(=O)NC3CCCC3)no2)cc1 | -
CCCOc1ccc(Cn2c(CC(C)C)nc3ccccc32)cc1 | -
CCc1cccc(-n2c(C)nc3c(cnn3-c3ccccc3Cl)c2=O)c1 | -
COC(=O)c1c[nH]n2c(NCCc3ccccc3)c(-c3ccc(C)cc3)nc12 | -
Cc1ccc2nc(-c3ccccn3)c(Nc3ccc4c(c3)OCCO4)n2c1 | 0.001
CCOC(=O)c1cnc2c(OC)cccc2c1N1CCC(Cc2ccccc2)CC1 | 0.422
Oc1cccc(-c2nc(-c3ccccc3)c(-c3ccc(F)cc3)[nH]2)c1 | 0.348
Cc1ccc(C)c(-c2[nH]c(-c3ccc(C(=O)O)cc3)nc2-c2ccccc2)c1 | -
Cc1ccccc1Cn1c(CNC(=O)Cc2ccccc2)nc2ccccc21 | -
COc1ccc(-c2nc(SCC(=O)NC3CCCC3)c(-c3ccc(C)cc3)[nH]2)cc1OC | -
Cc1ccc2nc3c(c(N)c2c1)CCN3c1ccccc1 | -
Cc1ccccc1CN1C(=O)C(O)(C(C)C(=O)c2ccccc2)c2ccccc21 (stereo not given) | -
CCN(CC)S(=O)(=O)c1ccc(C(=O)Nc2nnc(-c3cccs3)o2)cc1 | -
COc1ccc(NC2c3ccccc3C(=O)N2Cc2ccccc2Cl)cc1OC (stereo not given) | -
CCN1CCN(c2oc(COc3ccccc3)nc2C#N)CC1 | -
Cc1cccc(C)c1N(C)S(=O)(=O)c1ccc2[nH]cc(C(=O)NCc3ccccn3)c(=O)c2c1 | -
CCOc1ccc2nc(N3CCCC(C(=O)N4CCN(C)CC4)C3)sc2c1 (stereo not given) | 0.38
Cc1ccnc(Nc2nc(-c3c(C)nc4cc(C)ccn34)cs2)c1 | -
COc1ccc(-c2nc(-c3ccccc3)c(-c3ccc(Sc4ccccc4)cc3)[nH]2)cc1 | -
NC(=O)COc1ccc(-c2noc(/C=C/c3ccccc3)n2)cc1 | -

Assay outcomes from PubChem BioAssay.
